# Compounds without any hit were thinned out: in the full panel of roughly 83,000, 20% have a hit.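 Interpretation: 100, growth as untreated; towards 0, rising growth inhibition; 0, no net growth; 0 to -100, cell death. Compounds scoring below 10 were considered active.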 A number with no mark means an inactive call. Activity calls are given as the source filed them.
# Legend:
# Assay in all cases: NCI-60 one-dose screen, 48 h (100 = growth as untreated, 0 = no growth, -100 = all killed)
# Settings in all cases: 10 µM
# T-47D breast = test system: T-47D breast
# BT-549 breast = test system: BT-549 breast
# MDA-MB-435 melanoma = test system: MDA-MB-435 melanoma
# SW-620 colon = test system: SW-620 colon
# MCF7 breast = test system: MCF7 breast
# HCT-116 colon = test system: HCT-116 colon
# HCC-2998 colon = test system: HCC-2998 colon
# KM12 colon = test system: KM12 colon
SMILES,growth (T-47D breast),growth (BT-549 breast),growth (MDA-MB-435 melanoma),growth (SW-620 colon),growth (MCF7 breast),growth (HCT-116 colon),growth (HCC-2998 colon),growth (KM12 colon)
N=C(N)c1ccc(-c2ccc(-c3ccccc3)s2)cc1F,-65.6% (active),-96.8% (active),-84.2% (active),-85.4% (active),-71.7% (active),-91.8% (active),-79.1% (active),-86.1% (active)
COc1ccc2oc(=O)cc(C3c4ccc([nH]4)C(c4cc(=O)oc5ccc(OC)cc45)c4ccc([nH]4)C(c4cc(=O)oc5ccc(OC)cc45)c4ccc([nH]4)C(c4cc(=O)oc5ccc(OC)cc45)c4ccc3[nH]4)c2c1 (stereo unspecified),-28.7% (active),-73.8% (active),1.62% (active),-64.1% (active),-29.7% (active),-70.4% (active),30.5%,1.11% (active)
Cc1nn2c(/C=C3/C(=O)Nc4ccc(Cl)cc43)c(-c3ccccc3)nc2s1,-1.58% (active),48.8%,44.4%,44.2%,38.5%,7.12% (active),102%,59.1%
O=[N+]([O-])c1ccc(S(=O)(=O)OCCCCOS(=O)(=O)c2ccc([N+](=O)[O-])cc2)cc1,100%,106%,95.1%,102%,95.9%,108%,100%,107%
C#CCn1c(-c2cccc(OCCCCl)c2)nc2c1c(=O)n(C)c(=O)n2C,18%,13.8%,78.9%,95%,84.7%,51.9%,104%,56.5%
O=C(CCl)N1c2ccccc2Sc2ccc3ccccc3c21,-68.2% (active),-40.9% (active),-34.7% (active),-65.6% (active),10% (active),-99.6% (active),-94.4% (active),-77.5% (active)
Cc1ccc(NC(=O)/C=N/O)cc1C,76.4%,91.6%,96.5%,100%,61.5%,98.1%,116%,104%
CS(=O)(=O)Nc1ccc(OCc2nnc(-c3ccc(Cl)cc3)o2)c(F)c1,63.1%,89.4%,104%,108%,81.7%,86.9%,101%,98.6%
COC(=O)c1cnc2c(c1)Oc1ccc(Cl)cc1-c1cc(C)nn1-2,59.9%,83.4%,91.3%,66%,83.4%,42.6%,92.1%,85.8%
CCCCn1c(=O)[nH]c(N)c(C(c2ccc(Cl)cc2)c2c(N)[nH]c(=O)n(CCCC)c2=O)c1=O,21%,49.8%,31.1%,64.2%,21.1%,27.3%,54.7%,35.3%
Oc1[nH]c2ccccc2c1/C=c1/cc2c(c(-c3ccc(C(F)(F)F)cc3)n1)=Nc1ccccc1-2,37.5%,82.7%,4.17% (active),41.8%,11.3%,30%,54.7%,36.2%
Cc1cc(C)c2nc(C)c(C)[n+]([O-])c2c1,94.9%,106%,111%,114%,95.6%,97.3%,97.9%,106%
CC(C)/C=N/NC(N)=S,45.6%,105%,86.4%,76.4%,8.48% (active),8.16% (active),96.4%,112%
O=C(/C=C/c1nnc2n(Cc3ccccc3)c(=O)c3c4c(sc3n12)CCCC4)c1ccccc1,-39.2% (active),82.4%,93.2%,9.38% (active),64.3%,44.1%,87.8%,55.2%
CCOC(=O)[C@@H](Cc1ccccc1)NC(=O)c1[nH]c2ccc(Cl)cc2c(=O)c1C,87.1%,108%,103%,96.3%,96.8%,65.2%,87.6%,97%
COc1cc(OC)cc(-c2n/c(=C\c3c(O)[nH]c4ccc(OC)cc34)cc3c2=Nc2ccccc2-3)c1,109%,92.3%,67.2%,46.9%,-64.9% (active),13.7%,22.2%,-49.8% (active)
COc1cc(C2C=C(c3ccc(Cl)cc3)N=C3SC(C)=CN32)cc(OC)c1OC (stereo unspecified),72.2%,88.5%,72.9%,94.5%,67.6%,50.3%,101%,94.1%
Cc1ccc([P+](Cc2ccccc2)(c2ccccc2)c2ccccc2)cc1,-3.45% (active),-4.96% (active),2.32% (active),24.4%,9.62% (active),4.1% (active),21.6%,8.34% (active)
COc1cc(-c2nc(-c3nnc(-c4cccnc4)o3)c3ccccn23)cc(OC)c1OC,100%,97.7%,99.2%,92.8%,107%,96.8%,99.9%,100%
CN(C)Cc1cccs1,83.9%,96.6%,118%,108%,103%,89%,96.6%,101%
CCCCCN(CCCCC)C(C)C(O)c1ccc2cc(Cl)c3ccccc3c2c1 (stereo unspecified),83.8%,110%,103%,80%,90.6%,65.7%,97.6%,103%
COc1cccc2c1O/C(=C\c1ncc([N+](=O)[O-])n1C)C2=O,97.5%,-63.6% (active),-62.5% (active),-20% (active),3.84% (active),-53.2% (active),-54.9% (active),-50.6% (active)
CCCCn1c(=O)[nH]c2c(c1=O)C(c1ccc(Cl)cc1)c1c([nH]c(=O)n(CCCC)c1=O)N2,73.3%,100%,103%,101%,88.2%,96.6%,103%,102%
CCCN(CCC)CCCNC(=O)c1cc2c(-c3ccc(OC)c(OC)c3)nn(C)c2s1,24.5%,13.7%,-24.5% (active),10.8%,11.2%,13.7%,67.2%,6.62% (active)
Fc1ccc(Nc2ccnc(N3CCN(c4ccnc5cc(Cl)ccc45)CC3)n2)cc1,-0.414% (active),75.1%,48.6%,63.2%,19.2%,15.4%,62.6%,42.1%
COc1cc(C(c2c[nH]c3ccccc23)N2CCCC2)ccc1OCc1ccccc1 (stereo unspecified),81.5%,-2.45% (active),96.8%,98.9%,83.4%,69%,96.2%,92.2%
COc1ccc(-c2nc(SCC(=O)c3ccc(Br)cc3)[nH]c(=O)c2C#N)cc1,93.9%,94.2%,100%,106%,100%,97.4%,104%,96.9%

# From PubChem BioAssay (NCI)
